From PubChem BioAssay AID1159580 (chemical genetic matrix, 2015)
In all, about 5,500 compounds went through this assay and about 2,000 (36%) were called active. Roughly 18% stayed inconclusive and do not appear here. Rule as the data show it: active = normalized growth mostly below about 0.91 (no sharp cut-off); inconclusive = no clear call, values can overlap the other calls; inactive = mostly above about 0.92. This is one part of the list.

Test: chemical genetic growth profiling, strain panel (AID 1159580);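 also: tested at 20 µM; growth read once vehicle control cultures reached saturation at 30 °C; 1 = growth at the plate median or of vehicle wells; lower values mean less growth of the strain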
Conditions: S. cerevisiae deletion strains, growth OD

Measured: normalized growth

CC(=O)[C@H]1CCC2C3CC=C4C[C@@H](OS(=O)(=O)O)CC[C@]4(C)C3CC[C@@]21C (some centres undefined)
inactive: locus YAL040C, strain CLN3, active compounds read low 0.959 | locus YCL061C, strain MRC1 (second series), active compounds read low 0.981 | locus YDR363W, strain ESC2, active compounds read low 1.01 | locus YER002W, strain NOP16, active compounds read low 0.979 | locus YMR263W, strain SAP30, active compounds read low 0.978 | locus YMR307W, strain GAS1, active compounds read low 0.997 | locus YNL175C, strain NOP13, active compounds read low 0.988 | locus YNL197C, strain WHI3, active compounds read low 1 | locus YNL224C, strain SQS1, active compounds read low 0.984 | locus YNL322C, strain KRE1, active compounds read low 0.964 | locus YOR083W, strain WHI5 (second series), active compounds read low 0.975 | locus YPL241C, strain CIN2, active compounds read low 0.984

CC(=O)OCC(=O)[C@@]1(O)CCC2C3CC[C@@H]4C[C@H](O)CC[C@]4(C)C3C(=O)C[C@@]21C (some centres undefined)
inactive: locus YAL021C, strain ccr4, active compounds read low 1.02 | locus YAL026C, strain drs2, active compounds read low 1.01 | locus YAL030W, strain snc1, active compounds read low 1.02 | locus YBL061C, strain skt5, active compounds read low 1.03 | locus YBR009C, strain hhf1, active compounds read low 1.03 | locus YBR023C, strain chs3, active compounds read low 1.02 | locus YBR171W, strain sec66, active compounds read low 1.03 | locus YBR231C, strain swc5, active compounds read low 1.02 | locus YBR279W, strain paf1, active compounds read low 1.03 | locus YCL011C, strain gbp2, active compounds read low 1.04 | locus YCL016C, strain dcc1, active compounds read low 1.04 | locus YCL061C, strain MRC1, active compounds read low 1.03 | locus YCL069W, strain vba3, active compounds read low 1.01 | locus YCR088W, strain abp1, active compounds read low 1.01 | locus YDL005C, strain med2, active compounds read low 1.02 | locus YDL040C, strain nat1, active compounds read low 1.02 | locus YDR001C, strain nth1, active compounds read low 1.01 | locus YDR069C, strain doa4, active compounds read low 1.02 | locus YDR137W, strain rgp1, active compounds read low 1.06 | locus YDR159W, strain sac3, active compounds read low 1.01 | locus YDR195W, strain ref2 0.988 | locus YDR297W, strain sur2, active compounds read low 1.01 | locus YDR334W, strain swr1, active compounds read low 1.01 | locus YDR335W, strain msn5, active compounds read low 1.01 | locus YDR392W, strain spt3, active compounds read low 0.983 | locus YEL003W, strain gim4, active compounds read low 1.01 | locus YEL037C, strain rad23, active compounds read low 1 | locus YEL061C, strain CIN8 (second series), active compounds read low 1.01 | locus YER015W, strain faa2, active compounds read low 1.01 | locus YER016W, strain bim1, active compounds read low 1.02 | locus YER111C, strain swi4, active compounds read low 1.02 | locus YER155C, strain BEM2 (second series), active compounds read low 1.03 | locus YFR010W, strain ubp6, active compounds read low 1.01 | locus YGL167C, strain pmr1, active compounds read low 1.01 | locus YGL173C, strain kem1, active compounds read low 1.03 | locus YGL227W, strain vid30, active compounds read low 1.02 | locus YGL240W, strain doc1, active compounds read low 1.03 | locus YGL253W, strain hxk2, active compounds read low 1.01 | locus YHR013C, strain ard1, active compounds read low 1.03 | locus YHR027C, strain rpn1, active compounds read low 1.01 | locus YHR142W, strain chs7, active compounds read low 1.02 | locus YJL092W, strain hpr5, active compounds read low 1.01 | locus YJL095W, strain BCK1 (second series), active compounds read low 1.02 | locus YJL115W, strain asf1, active compounds read low 1.02 | locus YJL129C, strain trk1, active compounds read low 1.05 | locus YJL154C, strain vps35, active compounds read low 1.01 | locus YJL164C, strain tpk1, active compounds read low 1.03 | locus YJL166W, strain qcr8, active compounds read low 1.03 | locus YJL187C, strain SWE1, active compounds read low 1.02 | locus YKL160W, strain elf1, active compounds read low 1.03 | locus YKR026C, strain gcn3, active compounds read low 1.01 | locus YKR091W, strain srl3, active compounds read low 1.02 | locus YLL001W, strain dnm1, active compounds read low 1.03 | locus YLL026W, active compounds read low 1.02 | locus YLL041C, strain sdh2, active compounds read low 1.01 | locus YLR027C, strain aat2, active compounds read low 1.02 | locus YLR221C, strain rsa3, active compounds read low 1.05 | locus YLR258W, strain gsy2, active compounds read low 1.02 | locus YLR262C, strain YPT6 (second series), active compounds read low 1.04 | locus YLR320W, strain mms22, active compounds read low 1.07 | locus YLR342W, strain FKS1, active compounds read low 1.01 | locus YLR357W, strain rsc2, active compounds read low 1.03 | locus YLR370C, strain arc18, active compounds read low 1.02 | locus YLR384C, strain iki3, active compounds read low 1.02 | locus YML120C, strain ndi1, active compounds read low 1.01 | locus YMR058W, strain fet3, active compounds read low 1.01 | locus YMR125W, strain sto1, active compounds read low 1.02 | locus YMR129W, active compounds read low 1.01 | locus YMR205C, strain PFK2, active compounds read low 1.03 | locus YMR231W, strain pep5, active compounds read low 1.01 | locus YNL071W, strain lat1, active compounds read low 1.02 | locus YNL209W, strain ssb2, active compounds read low 1.02 | locus YNL248C, strain rpa49, active compounds read low 1.01 | locus YNL322C, strain KRE1 (second series), active compounds read low 1.03 | locus YNR049C, strain mso1, active compounds read low 1.01 | locus YOR001W, strain rrp6, active compounds read low 1.01 | locus YOR070C, strain gyp1, active compounds read low 1.02 | locus YOR080W, strain dia2, active compounds read low 1.02 | locus YOR083W, strain WHI5, active compounds read low 1.04 | locus YOR106W, strain vam3, active compounds read low 1.02 | locus YOR265W, strain rbl2, active compounds read low 1.02 | locus YOR270C, strain vph1, active compounds read low 1.03 | locus YOR290C, strain snf2, active compounds read low 1 | locus YPL051W, strain arl3, active compounds read low 1.02 | locus YPL078C, strain atp4, active compounds read low 1.02 | locus YPL106C, strain sse1, active compounds read low 1.07 | locus YPL240C, strain hsp82, active compounds read low 1.02
